Reference: PubChem BioAssay
Activity calls are given as the source filed them.

What was measured:
[1] = small molecules captured by biotinylated probe aFSTL3 – biochemical, small-molecule microarray, fluorescence 635/667, stem cell growth factor project, primary screen (AID 1064); settings: higher = more signal;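 also: measures binding of the biotinylated anti-FSTL3 antibody to printed compounds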
[2] = binders from COS7 lysate, DM2A8 probe, primary screen, torsin A project, cell lysate, small-molecule microarray, fluorescence 635/667 (AID 1065); settings: higher = more signal, COS7 lysate expressing mutant human TOR1A
[3] = small molecules captured by biotinylated probe aFGF2 – biochemical, small-molecule microarray, fluorescence 635/667, stem cell growth factor project, primary screen (AID 1067); settings: higher = more signal;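 also: measures binding of biotinylated aFGF2 protein to printed compounds on slides; z-score merges feature fluorescence and signal-to-noise across triplicate slides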
[4] = small molecules captured by biotinylated probe aFGF10 – biochemical, small-molecule microarray, fluorescence 635/667, stem cell growth factor project, primary screen (AID 1071); settings: higher = more signal;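 also: score merges 667 nm spot intensity and signal to noise from triplicate slides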
[5] = biological target: Neurogenic locus notch homolog protein 2 (Homo sapiens) (UniProt Q04721); assay: small molecules binding Notch2 protein – biochemical, small-molecule microarray, 635 nm fluorescence, stem cell growth factors, primary screen (AID 1073); settings: higher = more signal
[6] = biological target: Pro-neuregulin-1, membrane-bound isoform (Homo sapiens) (UniProt Q02297); assay: small molecules binding neuregulin-1 protein – biochemical, small-molecule microarray, fluorescence 635/667, psychiatric disease protein project, primary screen (AID 1075); settings: NRG1 binding, 635 nm fluorescence, higher = more signal;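 also: score combines 667 nm spot fluorescence with signal to noise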
[7] = test system: Neuregulin-1 EGF-like domain; assay: small molecules binding NRG1 EGF domain – biochemical, small-molecule microarray, 635 nm fluorescence, primary screen (AID 1081); settings: higher = more signal;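 also: binding of the protein to compounds printed on small-molecule microarray slides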
[8] = FRG1 expression reporter modulators in myotubes – cell-based, C2C12 myotubes, firefly/Renilla luciferase, luminescence, FRG1 inhibition for FSHD, primary screen (AID 1084); settings: FRG1 promoter luciferase, higher = more signal, called active from +8 up or from −8 down
[9] = small molecules captured by biotinylated probe aFST – biochemical, small-molecule microarray, fluorescence 635/667, stem cell growth factor project, primary screen (AID 1086); settings: higher = more signal;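 also: score merges 667 nm fluorescence with signal-to-noise of each printed compound spot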
[10] = binders of probe aHhip on microarray, primary screen, stem cell growth factor project, biochemical, small-molecule microarray, fluorescence 635/667 (AID 1087); settings: higher = more signal;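 also: score merges spot fluorescence at 667nm with spot signal to noise ratio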
[11] = test system: PRMT1 (protein arginine N-methyltransferase 1); assay: small molecules binding arginine methyltransferase PRMT1 – biochemical, small-molecule microarray, 635 nm fluorescence, primary screen (AID 1088); settings: higher = more signal;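 also: binding of Prmt1 protein to compounds spotted on small-molecule microarray slides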
[12] = growth effects on S. cerevisiae YJM789 – YJM789 clinical isolate, OD600, 24 h, basal, primary screen (AID 1089); settings: higher = more signal, called active from +8 up or from −8 down;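 also: growth of clinical yeast isolate S. cerevisiae YJM 789 seeded 1000 cells per well; test concentration not given here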
[13] = S. pombe growth modifiers, basal conditions – strain 972, OD600, 24 h, no modulator, primary screen (AID 1090);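 also: basal condition with compound alone and no growth modifier present; test concentration not given here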; settings: S. pombe 972 growth, higher = more signal, called active from +8 up or from −8 down
[14] = budding yeast growth modifiers under rapamycin – strain BY4716, OD600, 96 h, primary screen (AID 1091); also: test concentration not given here; settings: S. cerevisiae BY4716 + rapamycin, higher = more signal, called active from +8 up or from −8 down
[15] = biological target: Torsin-1A-interacting protein 2 (Homo sapiens) (UniProt Q8NFQ8); assay: small molecules binding lysate-expressed LULL1 – cell lysate, human LULL1 lysate, 635/667 nm fluorescence, primary screen (AID 1092); settings: small-molecule microarray, hLULL1 lysate binding, 635 nm fluorescence; higher = more signal;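 also: probe is lysate of COS7 cells overexpressing human LULL1; score merges per-feature 667 nm fluorescence with signal-to-noise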
[16] = optical density change of DRC41 E. coli – strain DRC41, OD650, 24 h, E. coli filamentation project, primary screen (AID 1093);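 also: MC1000 strain lacking acrAB efflux and sulA so SOS filamentation is blocked; test concentration not given here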; settings: E. coli DRC41 growth, higher = more signal, called active from +8 up or from −8 down
[17] = probe aLefty2 binding to arrayed compounds – biochemical, biotinylated probe, 635/667 nm fluorescence, primary screen (AID 1094); settings: small-molecule microarray, higher = more signal;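 also: score merges spot fluorescence near 667 nm with spot signal-to-noise ratio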
[18] = test system: Noggin (protein binding on small-molecule microarray); assay: small molecules binding Noggin protein – biochemical, 635/667 nm fluorescence, primary screen (AID 1095); settings: 635 nm fluorescence, higher = more signal;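 also: score merges 667 nm feature fluorescence with signal to noise over triplicate slides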
[19] = biological target: Neurogenic locus notch homolog protein 3 (Homo sapiens) (UniProt Q9UM47); assay: small molecules binding NOTCH3 protein – biochemical, 635/667 nm fluorescence, primary screen (AID 1096); settings: small-molecule microarray, 635 nm fluorescence, higher = more signal
[20] = probe aEGFR binding to arrayed compounds – biochemical, biotinylated probe, 635/667 nm fluorescence, primary screen (AID 1097); settings: small-molecule microarray, higher = more signal;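 also: probe is a biotinylated anti-EGFR antibody binding compounds printed on slides; score combines fluorescence near 667 nm and signal to noise of each spot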

Neurogenic locus notch homolog protein 2 (Homo sapiens), sequence (Q04721 whole entry, looked up, canonical isoform): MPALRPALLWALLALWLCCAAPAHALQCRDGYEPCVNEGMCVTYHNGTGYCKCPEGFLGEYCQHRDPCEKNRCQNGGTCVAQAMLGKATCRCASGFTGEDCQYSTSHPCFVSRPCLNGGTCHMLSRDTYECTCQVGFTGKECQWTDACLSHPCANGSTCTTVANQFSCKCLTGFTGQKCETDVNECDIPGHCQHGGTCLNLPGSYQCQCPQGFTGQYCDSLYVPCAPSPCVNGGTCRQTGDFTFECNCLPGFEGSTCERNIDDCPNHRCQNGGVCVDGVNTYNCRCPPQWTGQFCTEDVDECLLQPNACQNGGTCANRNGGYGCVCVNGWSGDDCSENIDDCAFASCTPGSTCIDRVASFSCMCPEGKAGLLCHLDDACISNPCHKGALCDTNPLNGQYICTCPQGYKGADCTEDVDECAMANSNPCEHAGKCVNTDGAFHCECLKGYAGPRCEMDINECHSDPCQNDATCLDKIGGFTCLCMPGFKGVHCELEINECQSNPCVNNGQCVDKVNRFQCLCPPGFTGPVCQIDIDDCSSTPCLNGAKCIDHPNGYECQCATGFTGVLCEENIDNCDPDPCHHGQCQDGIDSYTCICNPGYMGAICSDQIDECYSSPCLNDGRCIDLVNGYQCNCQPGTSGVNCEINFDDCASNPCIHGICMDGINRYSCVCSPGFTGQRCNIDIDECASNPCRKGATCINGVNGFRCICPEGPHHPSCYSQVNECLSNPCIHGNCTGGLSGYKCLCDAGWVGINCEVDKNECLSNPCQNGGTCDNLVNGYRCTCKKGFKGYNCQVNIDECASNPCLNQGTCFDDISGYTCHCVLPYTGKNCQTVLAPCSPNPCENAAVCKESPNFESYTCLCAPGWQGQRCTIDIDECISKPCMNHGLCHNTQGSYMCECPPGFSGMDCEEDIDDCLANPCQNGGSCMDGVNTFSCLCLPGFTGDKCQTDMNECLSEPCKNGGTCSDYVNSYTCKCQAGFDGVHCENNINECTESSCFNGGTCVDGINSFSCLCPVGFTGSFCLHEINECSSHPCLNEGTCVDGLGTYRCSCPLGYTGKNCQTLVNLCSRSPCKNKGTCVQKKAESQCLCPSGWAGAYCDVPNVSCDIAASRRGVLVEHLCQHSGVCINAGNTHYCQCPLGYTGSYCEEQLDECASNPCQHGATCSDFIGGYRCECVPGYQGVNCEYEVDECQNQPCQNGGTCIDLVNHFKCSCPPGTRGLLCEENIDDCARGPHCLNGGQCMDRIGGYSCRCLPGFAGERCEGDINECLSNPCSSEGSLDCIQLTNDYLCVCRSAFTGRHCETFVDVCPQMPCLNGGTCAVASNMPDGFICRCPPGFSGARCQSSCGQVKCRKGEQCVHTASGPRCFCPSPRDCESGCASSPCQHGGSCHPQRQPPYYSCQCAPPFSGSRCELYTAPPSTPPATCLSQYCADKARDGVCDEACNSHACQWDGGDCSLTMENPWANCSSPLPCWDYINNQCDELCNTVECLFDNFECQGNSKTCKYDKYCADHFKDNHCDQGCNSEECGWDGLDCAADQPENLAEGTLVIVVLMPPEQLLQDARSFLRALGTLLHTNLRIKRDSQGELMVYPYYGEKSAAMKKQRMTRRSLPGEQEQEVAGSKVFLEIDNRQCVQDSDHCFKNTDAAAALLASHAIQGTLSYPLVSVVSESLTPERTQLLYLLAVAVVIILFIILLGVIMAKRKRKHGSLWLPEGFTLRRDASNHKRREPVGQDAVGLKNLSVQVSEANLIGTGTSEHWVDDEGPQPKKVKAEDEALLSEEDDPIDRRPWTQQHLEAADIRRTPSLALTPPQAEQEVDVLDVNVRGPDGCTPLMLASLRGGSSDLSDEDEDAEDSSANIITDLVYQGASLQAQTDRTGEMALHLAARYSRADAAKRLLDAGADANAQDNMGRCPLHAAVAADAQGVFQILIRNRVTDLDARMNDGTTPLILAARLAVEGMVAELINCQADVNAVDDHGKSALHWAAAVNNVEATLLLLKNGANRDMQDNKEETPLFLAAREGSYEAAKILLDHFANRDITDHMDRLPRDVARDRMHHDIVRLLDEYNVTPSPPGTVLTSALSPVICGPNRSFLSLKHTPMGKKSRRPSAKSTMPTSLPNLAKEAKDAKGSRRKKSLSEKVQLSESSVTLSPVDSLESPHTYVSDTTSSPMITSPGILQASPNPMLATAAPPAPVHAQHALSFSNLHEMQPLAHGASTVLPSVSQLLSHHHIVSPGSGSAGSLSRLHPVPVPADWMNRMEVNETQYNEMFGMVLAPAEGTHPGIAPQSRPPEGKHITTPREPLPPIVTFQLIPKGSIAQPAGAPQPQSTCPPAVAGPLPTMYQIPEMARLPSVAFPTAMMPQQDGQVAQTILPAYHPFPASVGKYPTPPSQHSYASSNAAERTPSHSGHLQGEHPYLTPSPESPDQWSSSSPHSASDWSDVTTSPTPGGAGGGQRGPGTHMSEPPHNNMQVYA
Pro-neuregulin-1, membrane-bound isoform (Homo sapiens), sequence (Q02297 whole entry, looked up, the tested form may be a part, canonical isoform): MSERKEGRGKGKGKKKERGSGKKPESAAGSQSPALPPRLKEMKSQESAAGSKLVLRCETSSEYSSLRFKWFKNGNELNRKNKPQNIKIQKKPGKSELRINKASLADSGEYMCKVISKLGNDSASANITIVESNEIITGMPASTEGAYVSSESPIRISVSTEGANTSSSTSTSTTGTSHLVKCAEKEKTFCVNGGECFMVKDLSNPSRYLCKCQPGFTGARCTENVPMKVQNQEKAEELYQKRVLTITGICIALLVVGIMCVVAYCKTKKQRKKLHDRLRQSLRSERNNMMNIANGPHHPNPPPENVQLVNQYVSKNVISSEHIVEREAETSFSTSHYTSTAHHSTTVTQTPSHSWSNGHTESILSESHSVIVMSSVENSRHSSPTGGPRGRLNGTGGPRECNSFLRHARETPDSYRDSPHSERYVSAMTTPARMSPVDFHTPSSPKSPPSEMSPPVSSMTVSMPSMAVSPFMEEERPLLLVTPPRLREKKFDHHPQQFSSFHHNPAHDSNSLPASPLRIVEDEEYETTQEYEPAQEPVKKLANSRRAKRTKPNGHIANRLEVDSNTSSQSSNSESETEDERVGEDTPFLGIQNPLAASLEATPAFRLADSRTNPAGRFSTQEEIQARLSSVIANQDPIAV
Torsin-1A-interacting protein 2 (Homo sapiens), sequence (Q8NFQ8 whole entry, looked up): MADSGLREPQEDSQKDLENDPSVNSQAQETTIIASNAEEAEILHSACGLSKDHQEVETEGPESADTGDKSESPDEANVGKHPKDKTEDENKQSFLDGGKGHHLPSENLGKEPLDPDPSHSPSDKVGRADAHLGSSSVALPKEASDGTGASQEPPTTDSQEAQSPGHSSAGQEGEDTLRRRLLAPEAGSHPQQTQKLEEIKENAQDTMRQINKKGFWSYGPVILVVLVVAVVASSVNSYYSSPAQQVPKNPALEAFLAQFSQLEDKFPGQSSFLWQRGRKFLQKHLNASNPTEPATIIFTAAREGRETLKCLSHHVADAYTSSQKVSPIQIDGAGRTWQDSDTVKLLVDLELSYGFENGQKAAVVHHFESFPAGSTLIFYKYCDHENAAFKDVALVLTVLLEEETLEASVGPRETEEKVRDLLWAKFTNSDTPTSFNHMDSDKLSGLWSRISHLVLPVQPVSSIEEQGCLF

| Compound | composite z-score [1] | composite z-score [2] | composite z-score [3] | composite z-score [4] | composite z-score [5] | composite z-score [6] | composite z-score [7] | z-score [8] | composite z-score [9] | composite z-score [10] | composite z-score [11] | z-score [12] | z-score [13] | z-score [14] | composite z-score [15] | z-score [16] | composite z-score [17] | composite z-score [18] | composite z-score [19] | composite z-score [20] |
| --- | --- | --- | --- | --- | --- | --- | --- | --- | --- | --- | --- | --- | --- | --- | --- | --- | --- | --- | --- | --- |
| O=C1c2ccccc2[C@@]2(Cc3ccccc3N(C3CC3)C2=O)[C@H](c2ccc(CO)cc2)N1C1CCCCC1 | -0.0266 | -0.625 | -0.0325 | -0.015 | -0.119 | 0.123 | -0.716 | 0.291 (inactive) | -0.0416 | -0.0994 | -0.767 | -0.451 (inactive) | 0.285 (inactive) | -0.728 (inactive) | 1.79 | -0.1 (inactive) | -0.17 | -0.699 | -0.938 | -0.168 |
| COc1ccc(NN2C(C(O)c3ccco3)C=CC3C(=O)N(C4CCCCC4)C(=O)C32)cc1 (stereo not given) | -0.0934 | 1.14 | -0.051 | 1.12 | 1.36 | 0.95 | 1.15 | 0.592 (inactive) | 1.51 | 0.0216 | 1.56 | 0.0039 (inactive) | -0.134 (inactive) | 0.705 (inactive) | 3.06 | -0.465 (inactive) | 0.0405 | 0.89 | 1.03 | 0.191 |
| CCCN1C(=O)[C@]2(Cc3ccccc3)N=C(c3ccc(OCCCO)cc3)O[C@@H]2c2ccccc21 | 0.224 | 1.12 | -0.0226 | 0.347 | 0.415 | 0.305 | 1.3 | -0.355 (inactive) | 0.195 | -0.198 | 1.54 | -0.128 (inactive) | -1.88 (inactive) | 0.585 (inactive) | 3.26 | 1.05 (inactive) | -0.0159 | 1.74 | 1.13 | -0.0605 |
| O=C(O)[C@H](Cc1ccccc1)n1cc(-c2ccccn2)nn1 | -0.158 | -0.258 | -0.149 | 0.306 | 0.377 | 0.286 | 1.07 | 1.24 (inactive) | 0.321 | -0.0672 | 0.427 | 0.445 (inactive) | 1.25 (inactive) | -0.609 (inactive) | 0.524 | -0.631 (inactive) | -0.103 | 0.665 | 0.596 | -0.042 |
| COCCCNC(=O)[C@]1(Cc2ccccc2N=[N+]=[N-])N=C(c2ccc(OCCCO)cc2)O[C@@H]1c1ccccc1N=[N+]=[N-] | 0.421 | -0.0585 | 0.0797 | 0.491 | 1.3 | 1.86 | 1.15 | -1.93 (inactive) | 0.847 | -0.0296 | 1.26 | -0.922 (inactive) | -0.808 (inactive) | 1.75 (inactive) | 2.72 | 0.561 (inactive) | 0.23 | 0.115 | 0.836 | 0.0656 |
| COCCOC(=O)N1C(=O)[C@@]2(c3cc(C#CC4=CCCCC4)ccc31)[C@H](c1ccc(O)cc1)N1[C@H](c3ccccc3)[C@H](c3ccccc3)OC(=O)[C@H]1[C@@H]2C(=O)Nc1nc2ccccc2s1 | -0.177 | 0.441 | 0.0323 | 0.969 | 1.24 | 0.896 | 1.23 | 1.53 (inactive) | 1.06 | 0.0972 | 1.54 | 0.724 (inactive) | 0.0687 (inactive) | 0.801 (inactive) | 3.5 | -0.249 (inactive) | -0.141 | 0.824 | 1.04 | 0.178 |
| COCCOC(=O)N1C(=O)[C@@]2(c3cc(C#CC4(O)CCCCCC4)ccc31)[C@H](c1ccccc1OCCO)N1[C@H](c3ccccc3)[C@H](c3ccccc3)OC(=O)[C@H]1[C@@H]2C(N)=O | -0.452 | 0.447 | 0.0038 | 0.498 | 1.35 | 0.102 | 1.16 | -1.17 (inactive) | 0.489 | -0.0672 | 1.54 | 1.74 (inactive) | 0.699 (inactive) | 5.17 (inactive) | 2.24 | -0.175 (inactive) | -0.102 | 1.06 | 1.05 | 0.0254 |
| C=C[C@H](COC(C)=O)NS(=O)(=O)c1ccc(Br)cc1 | -0.127 | -0.256 | -0.151 | -0.286 | -0.506 | 0.241 | 0.656 | 1.54 (inactive) | 0.0509 | -0.0618 | -0.0232 | 0.0313 (inactive) | -1.4 (inactive) | -0.124 (inactive) | -0.0639 | 0.506 (inactive) | -0.0598 | 0.0055 | -0.564 | -0.227 |
| C[C@]1(C(=O)NC2CC2)c2ccccc2C(=O)N(Cc2ccc(OC(F)(F)F)cc2)[C@H]1c1ccc(CO)cc1 | 0.652 | 0.179 | -0.0642 | -0.366 | -1.02 | -0.47 | 0.745 | -1.68 (inactive) | 0.0221 | -0.111 | -0.613 | -0.352 (inactive) | -0.0814 (inactive) | -0.439 (inactive) | 1.77 | 0.735 (inactive) | -0.128 | -0.221 | -0.943 | -0.169 |
